Only a selection was taken, and hits are over-represented in it overall.
CHX counter – affects cycloheximide protein synthesis inhibition readout, counter-screen; 12% of 300,000 active; max response, %; cell reporter, cycloheximide protein synthesis inhibition counterscreen; in the data active means max response mostly above about 13%, no sharp cut-off; inactive means mostly below about 14%; further: read at 38.3 µM for the half of the compounds with a filed dose
TbPYK inhibitor – blocks Trypanosoma brucei pyruvate kinase. 0.12% of 410,000 active. TbPYK enzyme, Kinase-Glo Plus ATP luminescence, 45 min. Potency, µM (series often up to 76.8 µM), usual class: inhibitors; further: nearly all actives have a fitted effect of over 50% in size
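Luminescent Kinase-Glo Plus end-point after 45 min room-temperature reaction of T. brucei pyruvate kinase started with 130 uM ADP (final). Buffer TEA 50 mM pH 7.2 with KCl, MgCl2, BSA, Tween-20; titration-based qHTS with fitted concentration-effect curves.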
Shiga toxin inh – blocks Shiga toxin action in Vero cells | AID 2315 | Vero cells, Shiga toxin protein synthesis inhibition reporter | 9.2% of 290,000 active | inhibition, % at 38.7 µM; in the data active means inhibition mostly above about 28%, no sharp cut-off; inactive means mostly below about 43%
RE007 growth inh – less growth of the S. pombe RE007 Vpr strain. S. pombe RE007 Vpr strain, BacTiter-Glo ATP luminescence, 24 h. Potency, µM (series often up to 92.2 µM), usual class: inhibitors. 0.21% of 360,000 active. AID 651644; active means well fitted falling curve with a large enough effect; inconclusive means small, poorly fitted or top-dose-only effect; inactive means no such curve, though single readings can be large or run the other way; further: nearly all actives have a fitted effect of over 50% in size
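Fission yeast strain RE007, carrying one chromosomally integrated HIV-1 vpr copy, was seeded at OD 0.01 in PMG+AL medium with 23 nL pinned compound. After 24 h at 30 °C and 99% humidity, viability was read by BacTiter-Glo luminescence.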
LmPK inh – inhibitors of Leishmania mexicana pyruvate kinase; Potency, µM (top dose mostly 57.5 µM), most hits filed as inhibitors; purified LmPK, Kinase-Glo ATP luminescence, 1 h; 0.37% of 290,000 active
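Screened at intermediate enzyme activity to detect both inhibitors and activators: LmPK at 0.1 nM, with a 0.5 nM enzyme column as activation reference. PEP 0.5 mM, ADP 0.1 mM; ATP detected by luminescence after 1 h.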
Giardia FBPA inh – Giardia lamblia aldolase inhibition; A8B2U2; purified Giardia FBPA; Potency, µM (top dose mostly 59.6 µM), actives largely listed as inhibitors; 0.71% of 290,000 active; AID 2451; further: nearly all actives have a fitted effect of over 55% in size
Target sequence (A8B2U2 whole entry, looked up): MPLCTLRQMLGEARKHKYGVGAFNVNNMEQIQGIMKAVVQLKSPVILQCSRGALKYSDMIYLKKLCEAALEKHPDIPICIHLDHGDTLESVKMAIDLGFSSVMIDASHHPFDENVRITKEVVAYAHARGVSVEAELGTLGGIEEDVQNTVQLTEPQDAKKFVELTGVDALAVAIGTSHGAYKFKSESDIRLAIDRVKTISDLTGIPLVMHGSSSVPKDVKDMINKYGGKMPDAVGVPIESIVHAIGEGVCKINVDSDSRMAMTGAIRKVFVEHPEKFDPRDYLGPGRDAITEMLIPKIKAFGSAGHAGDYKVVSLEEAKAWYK
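Giardia FBPA (40 nM reagent) was preincubated 10 min at RT with compound (up to 57.5 uM final), then substrate plus GAPDH/TPI/NAD/arsenate coupling system with diaphorase/resazurin was added; resorufin fluorescence (525/598 nm) was read after 20 min.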
Of the large screens only hits and unclear results are named; the others gave an inactive call; ! = a repeat was not active. Unless noted, the call rests on the fitted dose curve; in most records, active means well fitted curve in the direction sought with a large enough effect; inconclusive means small, poorly fitted or top-dose-only effect, or another doubt; inactive means no such curve, though single readings can be large; an effect the other way counts as inactive or inconclusive.

O=C(NCCOc1ccccc1)C1C(=O)Nc2ccccc2C(=O)N1C1CCCCC1 (configuration not stated)	none (no result: CHX counter, TbPYK inhibitor, Shiga toxin inh, LmPK inh, Giardia FBPA inh)
COc1ccccc1NC(=O)c1oc2ccccc2c1NC(=O)c1cccc(OC)c1OC	none (no result: CHX counter, Shiga toxin inh, RE007 growth inh, LmPK inh, Giardia FBPA inh)
O=C(NC(CO)(CO)CO)c1coc(=O)c(Br)c1	none
OCCN1CCN(C2CCC(c3ccc(F)cc3)c3ccc(F)cc32)CC1 (configuration not stated)	none (no result: CHX counter, Shiga toxin inh, LmPK inh, Giardia FBPA inh)
O=C(Nc1ccccc1)Nc1cccc2cccnc12	CHX counter 36, Shiga toxin inh 122
O=C(/C=C/c1ccc2ccccc2n1)c1cc(Cl)ccc1O	CHX counter 39, Shiga toxin inh 66
Cc1ccc(-n2c(C)cc(/C=C3\SC(=O)NC3=O)c2C)cc1	CHX counter 32, Shiga toxin inh 83
CC(=O)c1sc(NC(=O)c2ccc(F)c(F)c2)nc1C	none
COc1ccc(C(=O)CC(=O)C(=O)Nc2ccc(C)c(Cl)c2)cc1	CHX counter 23
COc1ccc(NCc2nc3ccccc3n2CCOc2ccccc2)cc1	CHX counter 47, Shiga toxin inh 84
COc1ccc(/C=N/NC(=O)c2ccc(N)cc2)cc1Cn1cc([N+](=O)[O-])cn1	none
O=C(CSc1ccc(F)cc1)NC(=O)c1ccccc1	none (no result: CHX counter, Shiga toxin inh, LmPK inh, Giardia FBPA inh)
O=C(c1cccc(Cl)c1)N1CCN(Cc2ccc3c(c2)OCO3)CC1	none
CC(C)(C)c1csc(NC(=O)c2cccs2)n1	CHX counter 44, Shiga toxin inh 71, RE007 growth inh inconclusive
CC(=O)N1CCN(c2nc3c(F)cc(F)cc3s2)CC1	none (no result: CHX counter, Shiga toxin inh, RE007 growth inh, LmPK inh, Giardia FBPA inh)
CCN(CC)S(=O)(=O)c1ccc(N2CCCCC2)c(NC(=O)c2ccncc2)c1	Shiga toxin inh 35
Cc1ccc(Cl)cc1N1CCN(C(=O)CCCn2c(=O)[nH]c3ccc(Br)cc3c2=O)CC1	none (no result: CHX counter, Shiga toxin inh, RE007 growth inh, LmPK inh, Giardia FBPA inh)
O=C(N/N=C/c1cc2c(c([N+](=O)[O-])c1)OCO2)c1ccncc1	none (no result: Shiga toxin inh)
O=[N+]([O-])c1cc(Cl)cc(/C=N/NC(=S)Nc2ccc(S(=O)(=O)N3CCOCC3)cc2)c1O	none
COc1ccccc1NC(=O)c1ccc2nc(C)sc2c1	CHX counter 46, Shiga toxin inh 83
COc1ccc2cc3cc(C(=O)N4CCN(C5CCCCC5)CC4)oc3nc2c1	none (no result: Giardia FBPA inh)
Cc1nc(-c2nnc(-c3ccccc3)o2)c(C(F)(F)F)o1	CHX counter 27.7, Shiga toxin inh 48.5
CC1CCCC12NC(=O)NC2=O (configuration not stated)	none (no result: CHX counter, Shiga toxin inh, LmPK inh, Giardia FBPA inh)
Cc1ccsc1C(=O)N1CCCC(CO)(Cc2ccccc2F)C1 (configuration not stated)	none (no result: Giardia FBPA inh)
COc1ccc(CC(=O)Nc2c(C(=O)Nc3ccccc3F)oc3ccccc23)cc1	none (no result: CHX counter, Shiga toxin inh, RE007 growth inh, LmPK inh, Giardia FBPA inh)
Cc1ccc(-c2nnc(CSc3nnc(C)s3)o2)cc1	CHX counter 33.3
COc1ccc(-c2nnc(SC)o2)c(OC)c1	CHX counter 21, Shiga toxin inh 72
CSc1ccc(C(=O)NC2CCSc3ccccc32)cc1 (configuration not stated)	CHX counter 11
c1ccc(-n2nnc(-c3nccs3)n2)cc1	none (no result: CHX counter, Shiga toxin inh, LmPK inh, Giardia FBPA inh)
CCCn1c(=O)c2ccccc2n2c(SCc3nc4ccccc4s3)nnc12	CHX counter 31, Shiga toxin inh 142
COc1ccccc1NC(=O)c1ccc2[nH]c(C)c(C)c2c1	CHX counter 40, Shiga toxin inh 128
CC(=O)Nc1cccc(-c2csc(C(O)c3ccccc3)n2)c1 (configuration not stated)	none (no result: CHX counter, Shiga toxin inh, LmPK inh, Giardia FBPA inh)
CCOC(=O)c1oc2c(C)c(O)ccc2c(=O)c1-c1nncn1-c1ccccc1	none
CC(C)(CCC(=S)N1CCOCC1)C1CCCCC1	CHX counter 25
O=C(Nc1ccc(Cl)cc1)C1Cc2c(-c3cccc(F)c3)ccnc2O1 (configuration not stated)	none (no result: CHX counter, Shiga toxin inh, LmPK inh, Giardia FBPA inh)
NC(=O)C1CCN(C(=S)c2ccc(-c3ccc(Br)cc3)o2)CC1	CHX counter 37, TbPYK inhibitor inconclusive, Shiga toxin inh 78, Giardia FBPA inh 3.5µM
CCC(N=c1cc(-c2ccc(OC)c(OC)c2)oc2ccc(C)cc12)C(=O)O (configuration not stated)	CHX counter 21.2
COC(=O)N(C)c1nc2ccccc2s1	CHX counter 36, RE007 growth inh inconclusive
Cc1ccc(S(=O)(=O)Nc2cccc(-c3ccc(N4CCCCCC4)nn3)c2)c(C)c1	CHX counter 42, Shiga toxin inh 88 (no result: Giardia FBPA inh)
COc1cc(SC)ccc1C(=O)Nc1ccc(C)cc1	CHX counter 35.7, Shiga toxin inh 69.4
COc1ccc(OC)c(C(=O)NC2CCSc3ccccc32)c1 (configuration not stated)	none
COc1ccccc1CN(Cc1nc2ccccc2c(=O)[nH]1)C(=O)Nc1ccccc1C	none
Cc1ccc(N(CC(=O)NC(C)C)C(=O)CCC(=O)Nc2nccs2)cc1	none
COc1ccc(NC(=O)Nc2cccc(OC)c2)cc1	none (no result: CHX counter, Shiga toxin inh, LmPK inh, Giardia FBPA inh)
O=C(NC(=S)Nn1cnnc1)c1cccc(Br)c1	Giardia FBPA inh inconclusive
Oc1ccc2ccccc2c1C=Nc1ccccc1-c1nc2ccccc2[nH]1	CHX counter 43, Shiga toxin inh 59, Giardia FBPA inh inconclusive
Cc1nc2ccccc2c2oc(C(=O)N3CCN(C(=O)c4ccco4)CC3)cc12	none
COc1ccc(OCCSc2ncccn2)cc1	CHX counter 46, Shiga toxin inh 113
C(=N\NC1=Nc2cccc3cccc1c23)/c1ccccn1	CHX counter 53, Shiga toxin inh 97, RE007 growth inh inconclusive, Giardia FBPA inh inconclusive
CCC(C)n1c(/C=C/c2ccccc2)nc2ccccc21 (configuration not stated)	CHX counter 25
COc1ccc(OCC(O)CN2C(=O)c3ccccc3C2=O)cc1 (configuration not stated)	none
Cc1ccc(C(=O)NCCOc2cccc(C)c2)cc1	CHX counter 37, Shiga toxin inh 83
COc1ccc(CCNC(=O)c2ccccc2)cc1	CHX counter 28, Shiga toxin inh 117
CCOc1ccc(C2=Nc3ccc(Br)cc3C(c3ccc(N4CCOCC4)cc3)=NN2)cc1	CHX counter 44, Shiga toxin inh 56
CO/N=C\CC(=O)Nc1ccc(Cl)cc1Cl	CHX counter 21
O=C1/C(=C\c2ccccc2)CCc2c1[nH]c1ccccc21	CHX counter 42, Shiga toxin inh 52
CCOc1cc(C2c3c(n[nH]c3C)C(=O)N2c2ccc(Br)cc2)ccc1O (configuration not stated)	CHX counter 31, Shiga toxin inh 38
CN(C)C(=O)Nc1ccccc1	CHX counter 41!, Shiga toxin inh 88!
